According to PubChem BioAssay AID651642 (Sanford-Burnham Center for Chemical Genomics, 2012):
Activity calls are given as the source filed them.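 How the source made its calls: active means average half-effect concentration of 10 µM or less in every one of the four cell panels; inactive means the rest.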

tested on: HL-1; assay: protection of cardiomyocytes from stress damage, SAR follow-up, cell-based, panel, H9c2 and HL-1, H2O2, 2-deoxyglucose, ATP luminescence (AID 651642); details: H9c2/HL-1 cardiomyocyte H2O2 oxidative damage, mean of runs; activity: with H2O2, at 0.154 µM; outcome: with H2O2;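 further: plate controls were H2O2 plus DMSO for no effect and cells kept without H2O2 for full effect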

Row | Compound | activity
1 | CCOC(=O)c1cccc(NC(=O)c2cc(-c3cc(OC)c(OC)c(OC)c3)nc3c(Cl)cccc23)c1 | 5.38% (inactive)
2 | CCOC(=O)c1cccc(NC(=O)c2cc(-c3cc(OC)c(OC)c(OC)c3)nc3ccc(OC)cc23)c1 | 8.27% (inactive)
3 | COc1cc(-c2cc(C(=O)NCC(=O)Nc3cccc(C(C)=O)c3)c3cc(Br)ccc3n2)cc(OC)c1OC | -0.566% (active)
4 | COc1ccc2c(c1OC)C(=O)N1c3ccccc3C(=O)N(Cc3cccc(C)c3)C21 (configuration not stated) | -2.16% (inactive)
5 | COc1ccccc1CN1C(=O)c2ccccc2N2C(=O)c3c(ccc(OC)c3OC)C12 (configuration not stated) | 1.25% (inactive)
6 | COc1ccc2c(c1OC)C(=O)N1c3ccccc3C(=O)N(Cc3cccc(F)c3)C21 (configuration not stated) | 0.0397% (inactive)
7 | COc1cc(-c2cc(C(=O)Nc3cccc(C(=O)N4CCOCC4)c3)c3ccccc3n2)cc(OC)c1OC | -0.415% (inactive)
8 | CCOC(=O)c1cccc(NC(=O)c2cc(-c3cc(OC)c(OC)c(OC)c3)nc3ccc(Cl)cc23)c1 | -1.55% (inactive)
9 | COc1cc(-c2cc(C(=O)Nc3cccc(C(C)=O)c3)c3cc(C)ccc3n2)cc(OC)c1OC | 2.4% (active)
10 | CCOC(=O)c1ccccc1NC(=O)c1cc(-c2cc(OC)c(OC)c(OC)c2)nc2ccccc12 | -1.41% (inactive)
11 | CCOC(=O)c1cccc(NC(=O)c2cc(-c3cc(OC)c(OC)c(OC)c3)nc3ccccc23)c1 | 0.2% (active)
12 | COc1ccc2c(c1OC)C(=O)N1c3ccccc3C(=O)N(Cc3ccncc3)C21 (configuration not stated) | 0.0397% (inactive)
